From PubChem BioAssay
Active and inactive are the calls of the source. Unless noted, how the calls were made is not given here.

What was measured:
[1] = anti-His antibody binders, primary screen, artefact control for SMM control protein annotation, biochemical, small-molecule microarray, 635 nm fluorescence (AID 1128); conditions: anti-His Alexa647 antibody binding, higher = more signal;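 further: score merges feature fluorescence with signal-to-noise for each printed compound spot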
[2] = test system: Human papillomavirus type 1a E7 protein (residues 1-88); assay: HPV1a E7 small-molecule binders, primary screen, biochemical, small-molecule microarray, residues 1-88, 635 nm (AID 1129); conditions: small-molecule microarray binding, fluorescence 635 nm; higher = more signal
[3] = biological target: Focal adhesion kinase 1 (Homo sapiens) (UniProt Q05397); assay: small-molecule microarray binders of FAK, primary screen, biochemical, 635/667 nm fluorescence, BSA, DTT (AID 1130); conditions: PTK2 binding, 635 nm fluorescence, higher = more signal;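 further: composite of spot emission at 667 nm and signal to noise over triplicate slides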
[4] = test system: Fibrinogen (Alexa647-labelled); assay: fibrinogen binders on compound microarrays, profiling panel, artefact control for SMM control-protein annotation, biochemical, small-molecule microarray, 635/667 nm fluorescence (AID 1131); conditions: fibrinogen-A647 binding fluorescence, higher = more signal;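 further: z-score merges 667 nm fluorescence with per-spot signal-to-noise over triplicate slides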
[5] = biological target: Follistatin (Homo sapiens) (UniProt P19883); assay: follistatin binders on small-molecule microarrays, primary screen, biochemical, small-molecule microarray, 635/667 nm fluorescence (AID 1132); conditions: FST binding, 635 nm fluorescence, higher = more signal
[6] = biological target: Fibroblast growth factor 2 (Homo sapiens) (UniProt P09038); assay: FGF2 binders on small-molecule microarrays, primary screen, biochemical, small-molecule microarray, 635/667 nm fluorescence (AID 1133); conditions: small-molecule microarray binding, FGF2, fluorescence 635/667; higher = more signal
[7] = mitochondrial membrane potential change in A549 cells, profiling panel, cell-based, JC-1 fluorescence, basal, 24 h, 100 nL (AID 1138); conditions: higher = more signal;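 further: A549 lung adenocarcinoma cells under basal conditions with no added stimulus; test concentration not given here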
Lefty1 = Lefty1 binders on small-molecule microarrays, primary screen, biochemical, small-molecule microarray, 635/667 nm fluorescence (AID 1139); conditions: small-molecule microarray binding, fluorescence 635/667; higher = more signal
[8] = test system: wheat germ agglutinin (Triticum aestivum), Alexa647-labelled; assay: wheat germ agglutinin binders on compound microarrays, profiling panel, artefact control for SMM control-protein annotation, biochemical, small-molecule microarray, 635/667 nm fluorescence (AID 1140); conditions: WGA-A647 binding, 635 nm fluorescence, higher = more signal;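 further: score merges 667 nm feature emission with signal to noise over triplicate slides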
[9] = biological target: Luciferin 4-monooxygenase (Photinus pyralis) (UniProt P08659); assay: firefly luciferase enzyme inhibitors, primary screen, biochemical, luminescence, purified enzyme, 2006 set (AID 1141); conditions: SteadyGlo luminescence, 30 min, higher = more signal, called active from +8 up or from −8 down;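 further: cell-free assay with purified firefly luciferase at 100 ng per well in PBS; test concentration not given here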
[10] = test system: Wnt5a (protein binding on small-molecule microarray); assay: Wnt5a binders on small-molecule microarray, primary screen, biophysical, 635/667 nm fluorescence (AID 1142); conditions: 635 nm fluorescence, higher = more signal;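 further: fluorescence read at 667 nm with signal to noise per printed feature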
[11] = cell viability in Huh7 cells, primary screen, cytotoxicity control for HCV replication inhibitor project, CellTiter-Glo luminescence, basal, 48 h (AID 1143); conditions: Huh7 HCV replicon, higher = more signal, called active from +8 up or from −8 down;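 further: Huh7 hepatoma cells carrying a hepatitis C replication reporter with no stimulus; test concentration not given here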
[12] = P. aeruginosa biofilm formation inhibitors, primary screen, PAO1 strain, BacTiter-Glo luminescence, LB-PBS (AID 1144); conditions: 12 h, higher = more signal
[13] = CREB reporter modulators without forskolin, primary screen, cell-based, PC12, CRE-LacZ reporter, unstimulated (AID 1145); conditions: no forskolin, luminescence, 4.5 h, higher = more signal, called active from +8 up or from −8 down
[14] = CREB reporter modulators under forskolin, primary screen, cell-based, PC12, CRE-LacZ reporter, forskolin-stimulated (AID 1146); conditions: luminescence, 4.5 h, higher = more signal, called active from +8 up or from −8 down;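 further: PC12 cells with 6xCRE LacZ reporter stimulated by forskolin 10 µM; beta-galactosidase reporter signal reflecting CREB driven transcription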
[15] = biological target: Streptavidin (Streptomyces avidinii) (UniProt P22629); assay: streptavidin binders on small-molecule microarray, primary screen, artefact control for SMM compound annotation, biophysical, 635/667 nm fluorescence (AID 1147); conditions: streptavidin binding, higher = more signal;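 further: signal reflects streptavidin binding to arrayed compounds as a control protein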
[16] = small-molecule binders of probe aInhba, primary screen, biochemical, small-molecule microarray, 635/667 nm fluorescence (AID 1148); conditions: higher = more signal;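 further: score merges 667nm spot fluorescence with signal-to-noise for antibody binding to printed compounds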
Torsin-1A (Homo sapiens) [17] = biological target: Torsin-1A (Homo sapiens) (UniProt O14656); assay: torsin A binders from cell lysate, primary screen, small-molecule microarray, wild-type, 635/667 nm (AID 1149); conditions: COS7 hTOR1A-WT lysate, 635 nm fluorescence, higher = more signal
Torsin-1A (Homo sapiens) [18] = biological target: Torsin-1A (Homo sapiens) (UniProt O14656); assay: small-molecule binders of mutant TOR1A in lysate, primary screen, cell lysate, small-molecule microarray, COS7 lysate, 635/667 nm fluorescence (AID 1150); conditions: COS7 hTOR1A mutant lysate, 635 nm fluorescence, higher = more signal;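 further: score pools 667 nm emission and signal to noise measuring lysate protein binding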
[19] = test system: Sonic hedgehog protein (Shh); assay: small-molecule binders of Shh protein, primary screen, biochemical, small-molecule microarray, 635/667 nm fluorescence (AID 1151); conditions: small-molecule microarray binding, 635 nm fluorescence; higher = more signal;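 further: Shh protein binding to compounds spotted on small-molecule microarray slides; score combines spot fluorescence intensity with signal-to-noise across triplicate slides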

Chain of Focal adhesion kinase 1 (Homo sapiens) (Q05397 whole entry, looked up): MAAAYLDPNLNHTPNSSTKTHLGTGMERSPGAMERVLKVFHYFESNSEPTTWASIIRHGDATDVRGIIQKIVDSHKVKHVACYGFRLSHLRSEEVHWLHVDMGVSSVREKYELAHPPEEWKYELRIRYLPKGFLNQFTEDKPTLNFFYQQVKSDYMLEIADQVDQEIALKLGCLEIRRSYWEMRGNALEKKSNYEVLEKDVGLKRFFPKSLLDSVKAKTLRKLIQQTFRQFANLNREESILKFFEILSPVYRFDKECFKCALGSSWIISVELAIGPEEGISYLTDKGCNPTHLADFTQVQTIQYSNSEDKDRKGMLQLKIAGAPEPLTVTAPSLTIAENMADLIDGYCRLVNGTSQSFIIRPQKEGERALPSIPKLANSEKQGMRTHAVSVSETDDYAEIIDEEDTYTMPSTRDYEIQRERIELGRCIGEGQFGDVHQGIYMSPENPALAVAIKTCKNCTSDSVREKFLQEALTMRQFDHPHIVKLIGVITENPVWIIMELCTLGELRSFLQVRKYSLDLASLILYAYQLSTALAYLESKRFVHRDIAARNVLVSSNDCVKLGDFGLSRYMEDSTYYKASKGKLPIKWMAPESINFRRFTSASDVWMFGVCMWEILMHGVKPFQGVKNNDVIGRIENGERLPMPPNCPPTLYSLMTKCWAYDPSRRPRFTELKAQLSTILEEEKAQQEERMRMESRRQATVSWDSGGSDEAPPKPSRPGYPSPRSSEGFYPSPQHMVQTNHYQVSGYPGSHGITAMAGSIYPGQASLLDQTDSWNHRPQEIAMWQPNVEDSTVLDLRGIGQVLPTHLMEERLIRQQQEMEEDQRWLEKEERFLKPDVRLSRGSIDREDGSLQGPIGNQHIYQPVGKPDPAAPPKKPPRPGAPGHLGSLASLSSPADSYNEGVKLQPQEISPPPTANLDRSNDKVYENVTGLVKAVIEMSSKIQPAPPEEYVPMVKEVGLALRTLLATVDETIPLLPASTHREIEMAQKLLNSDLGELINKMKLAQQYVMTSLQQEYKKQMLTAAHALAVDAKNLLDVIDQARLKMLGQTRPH
Chain of Follistatin (Homo sapiens) (P19883 whole entry, looked up): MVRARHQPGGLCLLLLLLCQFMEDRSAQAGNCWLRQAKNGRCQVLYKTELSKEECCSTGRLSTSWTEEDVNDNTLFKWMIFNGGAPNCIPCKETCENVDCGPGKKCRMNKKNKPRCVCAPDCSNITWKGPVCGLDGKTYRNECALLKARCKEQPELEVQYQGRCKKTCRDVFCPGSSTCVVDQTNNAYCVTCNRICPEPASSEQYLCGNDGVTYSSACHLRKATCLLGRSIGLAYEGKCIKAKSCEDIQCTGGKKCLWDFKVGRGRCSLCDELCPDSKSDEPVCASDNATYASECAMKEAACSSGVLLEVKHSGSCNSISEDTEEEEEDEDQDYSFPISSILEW
Chain of Torsin-1A (Homo sapiens) (O14656 whole entry, looked up): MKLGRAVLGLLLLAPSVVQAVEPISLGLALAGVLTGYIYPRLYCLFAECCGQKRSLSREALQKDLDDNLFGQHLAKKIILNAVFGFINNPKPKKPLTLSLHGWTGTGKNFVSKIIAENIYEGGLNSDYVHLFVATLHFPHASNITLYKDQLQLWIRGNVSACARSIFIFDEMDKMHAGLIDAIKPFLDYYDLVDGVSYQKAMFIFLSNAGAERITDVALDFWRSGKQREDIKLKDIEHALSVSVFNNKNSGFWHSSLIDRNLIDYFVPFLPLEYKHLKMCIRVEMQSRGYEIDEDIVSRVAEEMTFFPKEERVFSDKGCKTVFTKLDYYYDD
Chain of Streptavidin (Streptomyces avidinii) (P22629 whole entry, looked up): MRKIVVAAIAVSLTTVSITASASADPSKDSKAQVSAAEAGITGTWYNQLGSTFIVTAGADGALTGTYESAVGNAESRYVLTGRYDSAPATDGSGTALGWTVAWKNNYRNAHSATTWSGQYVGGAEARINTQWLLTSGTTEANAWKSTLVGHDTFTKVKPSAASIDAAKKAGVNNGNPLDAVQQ
Chain of Fibroblast growth factor 2 (Homo sapiens) (P09038 whole entry, looked up): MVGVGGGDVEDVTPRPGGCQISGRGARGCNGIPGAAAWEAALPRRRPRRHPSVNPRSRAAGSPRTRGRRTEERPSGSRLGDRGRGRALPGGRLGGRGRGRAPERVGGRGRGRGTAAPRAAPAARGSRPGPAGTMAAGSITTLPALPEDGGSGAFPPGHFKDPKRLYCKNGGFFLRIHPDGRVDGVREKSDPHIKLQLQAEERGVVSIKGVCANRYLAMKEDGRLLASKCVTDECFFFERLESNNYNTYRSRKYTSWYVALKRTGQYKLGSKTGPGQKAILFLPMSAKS
Chain of Luciferin 4-monooxygenase (Photinus pyralis) (P08659 whole entry, looked up): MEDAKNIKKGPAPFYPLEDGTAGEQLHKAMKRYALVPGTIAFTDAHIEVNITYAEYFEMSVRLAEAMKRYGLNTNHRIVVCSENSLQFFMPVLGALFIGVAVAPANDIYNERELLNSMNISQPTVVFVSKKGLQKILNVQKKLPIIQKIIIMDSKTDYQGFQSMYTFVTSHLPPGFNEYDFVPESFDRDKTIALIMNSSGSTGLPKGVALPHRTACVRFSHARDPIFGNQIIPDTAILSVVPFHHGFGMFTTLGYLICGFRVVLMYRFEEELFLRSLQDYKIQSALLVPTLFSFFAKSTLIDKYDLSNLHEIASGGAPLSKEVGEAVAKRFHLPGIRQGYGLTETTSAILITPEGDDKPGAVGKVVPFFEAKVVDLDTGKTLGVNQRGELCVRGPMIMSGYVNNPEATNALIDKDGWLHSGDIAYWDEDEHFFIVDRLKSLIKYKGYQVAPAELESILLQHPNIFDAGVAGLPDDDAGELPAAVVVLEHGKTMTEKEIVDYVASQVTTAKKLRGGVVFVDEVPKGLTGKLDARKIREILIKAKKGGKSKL

Row | Structure (SMILES) | composite z-score [1] | composite z-score [2] | composite z-score [3] | composite z-score [4] | composite z-score [5] | composite z-score [6] | z-score [7] | composite z-score (Lefty1) | composite z-score [8] | z-score [9] | composite z-score [10] | z-score [11] | z-score [12] | z-score [13] | z-score [14] | composite z-score [15] | composite z-score [16] | composite z-score (Torsin-1A (Homo sapiens) [17]) | composite z-score (Torsin-1A (Homo sapiens) [18]) | composite z-score [19]
1 | C[N+](C)(C)CCCCCCNC(=O)[C@@H]1C[C@@H]2C(=O)N[C@@H](Cc3ccccc3)C(=O)N2[C@@H]1c1ccc(O)cc1 | 2.13 | 1.21 | -0.371 | 0.533 | 1.43 | 1.65 | -0.247 | 1.63 | 0.702 | 0.344 (inactive) | 0.42 | -0.267 (inactive) | -0.409 (inactive) | -0.805 (inactive) | -0.327 (inactive) | -0.0442 | -0.0039 | 1.26 | 0.984 | 2.07
2 | Cc1ccc(S[C@]2(C(=O)NC3CC3)CC(=O)N(Cc3cc(C(F)(F)F)cc(C(F)(F)F)c3)[C@@H]2c2ccc(CO)cc2I)cc1 | 2.99 | 1.03 | 0.941 | 0.103 | 1.09 | 0.483 | -0.271 | -0.337 | 0.0196 | 0.717 (inactive) | 0.272 | -0.636 (inactive) | 0.141 (inactive) | -0.0243 (inactive) | 1.16 (inactive) | 0.389 | 0.532 | -0.597 | 0.409 | 1.14
3 | O=C1O[C@@H](c2ccccc2)[C@@H](c2ccccc2)N2[C@@H](c3ccc(OCCO)cc3)[C@]3(C(=O)Nc4ccc(C#CCCO)cc43)[C@@H](C(=O)Nc3nc4ccccc4s3)[C@H]12 | 0.324 | 1.13 | 0.256 | 0.978 | 1.4 | 0.474 | -2.19 | 0.502 | 0.468 | -0.7 (inactive) | 0.482 | -2.56 (inactive) | -0.397 (inactive) | 0.389 (inactive) | 0.0759 (inactive) | 1.05 | 0.0291 | 0.222 | 0.79 | 0.589
4 | COc1ccc(C#Cc2ccc3c(c2)[C@]2(C(=O)N3)[C@H](c3ccc(OCCO)cc3)N3[C@H](c4ccccc4)[C@H](c4ccccc4)OC(=O)[C@H]3[C@@H]2C(=O)O)cc1 | 0.406 | 1.22 | 0.583 | 0.771 | 1.15 | 0.485 | -2.54 | 1.63 | 0.416 | -4.63 (inactive) | 0.57 | -5.01 (inactive) | -2.48 (inactive) | -0.0515 (inactive) | 3.52 (inactive) | -0.105 | 0.927 | 0.546 | 1.2 | 1.89
5 | CN(C)CCCC[C@@H]1NC(=O)[C@@H]2C[C@H](C(=O)NCCCCCCNC(=O)CS)[C@H](c3cccc(OCCO)c3)N2C1=O | 1.5 | 0.0742 | 0.819 | -1.07 | 0.541 | 0.541 | 1.12 | 0.273 | 0.235 | -0.402 (inactive) | 0.152 | 0.425 (inactive) | -0.332 (inactive) | -0.256 (inactive) | -0.995 (inactive) | -0.149 | -0.0471 | 0.77 | 0.702 | 0.919
6 | C[C@H]1C2[C@H](Cc3ccccc3)NC(=O)[C@]23C(=O)NCC(=O)N2CCC[C@H]2C(=O)NC/C=C\C/C=C/C3[C@@H]2O[C@]12C (stereo not given in full) | -0.151 | -0.0402 | -0.258 | -0.454 | 0.278 | 1.1 | 0.546 | 0.0393 | -0.121 | -1.25 (inactive) | 0.0076 | 0.493 (inactive) | 0.716 (inactive) | 0.495 (inactive) | -0.294 (inactive) | -0.744 | -0.018 | -0.266 | -0.618 | 1.2
7 | O=C1NC(=O)C2C1C=CC(C(O)c1ccc(F)cc1)N2Nc1ccccn1 (stereo not given) | 0.842 | 0.399 | 0.113 | 0.796 | 0.269 | 0.0568 | -0.108 | -0.269 | 0.118 | -0.855 (inactive) | -0.138 | 0.74 (inactive) | -1.36 (inactive) | -0.136 (inactive) | 0.0662 (inactive) | -0.0345 | -0.0645 | 0.286 | 0.0123 | 0.123
8 | C#CCN([C@H](/C=C/C1CC1)[C@@H](O)Cc1ccccc1)[C@@H](Cc1ccccc1)C(=O)OC | 0.482 | -0.517 | -0.113 | -0.408 | 0.794 | -0.182 | 3.47 | 0.683 | -0.34 | 0.778 (inactive) | -0.48 | -2.91 (inactive) | -0.669 (inactive) | 3.21 (inactive) | -0.765 (inactive) | 0.483 | 0.0013 | 0.0515 | -0.409 | 1.08
9 | CC(C)C[C@H]1NC(=O)[C@H](Cc2ccccc2)NC(=O)[C@@]23C(=O)N[C@@H](Cc4ccccc4)C2[C@H](C)[C@@]2(C)O[C@H]2C3/C=C/C/C=C\CNC1=O (stereo not given in full) | 0.701 | 0.475 | 0.899 | 0.315 | 0.927 | 1.01 | -0.000177 | 0.376 | 0.658 | -0.179 (inactive) | 0.116 | -1.29 (inactive) | 0.338 (inactive) | 0.67 (inactive) | 0.105 (inactive) | 0.494 | -0.0552 | 0.471 | 0.855 | 0.889
